# Data as given in PubChem BioAssay AID1347076 (National Center for Advancing Translational Sciences (NCATS), 2019).
# Screen size: about 400,000 compounds; about 13,000 (3.2%) were called active. About 18% were inconclusive and are not listed. Many of the other results were omitted from the sample, so actives are more common in it than they were. A number with no mark means an inactive call. Calls come from the whole dose curve; as a rule, active = well fitted cell-killing curve with a large enough effect; inconclusive = small, poorly fitted or top-dose-only effect, or effect the other way; inactive = flat fitted curve, though single readings scatter.
# Assay: qHTS assay for MDR1-selective chemotherapeutics: Primary screen using the drug-selected MDR subline cells KB-V1; note: nearly all actives have a fitted effect of over 60% in size
# Conditions: KB-V1 MDR cells viability, CellTiter-Glo, 72 h; series mostly up to 46.1 µM; activity change, negative = cytotoxicity: at the top concentration
# How it was run: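 KB-V1 cells (P-gp-expressing MDR subline of KB-3-1) in phenol-red-free DMEM with 10% FBS were exposed to library compounds over a concentration series for 72 h at 37 degrees C. Viability read by CellTiter-Glo luminescence; concentration-effect curves fitted after normalization.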
# % is set by controls: 0 for no effect and ±100 for the full control effect; potency is the fitted concentration of half-maximal effect.
Compound,"activity change, negative = cytotoxicity [%]",Potency
CC(C)(O)C1=C[N+](=O)CC=C1,-2.53,–
COc1cc(OC)cc(C(=O)N[C@H](C(=O)OCC(=O)NC(C)c2ccccc2)C(C)C)c1 (some centres undefined),–,23.1 µM (active)
c1ccc(Cn2nnc3c(NCC4CC4)ncnc32)cc1,-7.11,–
CCOCCCNCc1cc(Br)ccc1OCC,-3.55,–
Cc1cc2c(cc1C)N1C(=O)c3cc4ccccc4cc3NC(=O)C1C(=O)N2 (centres undefined),18.4,–
O=C(CCNS(=O)(=O)c1ccc(Br)cc1)NCC1CCCO1 (centres undefined),-30.8,–
CC(=O)Nc1cnc(-c2ccc(O)cc2C)cn1,-0.324,–
COc1cccc(CNC(=O)C(NS(=O)(=O)c2ccc3nc(C)sc3c2)C(C)C)c1 (centres undefined),-18.7,–
COc1cccc2c1C(=O)c1c(O)c3c(c(O)c1C2=O)CC(O)(C(C)=NNC(=O)c1ccc(Cl)c(Cl)c1)CC3OC1CC(N)C(O)C(C)O1 (centres undefined),–,23.1 µM (active)
Cc1ccc2sc(N(Cc3cccnc3)C(=O)C3COc4ccccc4O3)nc2c1C (centres undefined),-11.2,–
O=C1CC2(CCN(C(=O)COc3ccc(F)cc3)CC2)Oc2ccccc21,-11.3,–
Oc1c(C(c2ccc(F)cc2)N2CCN(Cc3ccccc3)CC2)sc2nc(-c3ccco3)nn12 (centres undefined),-1.49,–
CSc1ccc(CNC(=O)C2(C)CCCN2C)cc1 (centres undefined),-2.64,–
O=c1[nH]c(=O)n(Cc2ccco2)c2c1C(C(F)(F)F)(C(F)(F)F)N=C(c1ccco1)N2,-26.4,–
CCN(CCCNC(=O)c1c(C)oc2ncn(CC(C)C)c(=O)c12)Cc1ccccc1,2.97,–
Cc1ccc(C)c(N2CCN(C(=O)Cn3ncc4c(=O)oc5ccc(C)cc5c43)CC2)c1,6.55,–
C[C@H]1CN([C@@H](C)CO)S(=O)(=O)c2ccc(Br)cc2O[C@H]1CN(C)C(=O)c1cnccn1,-2.51,–
O=C(N/N=C/c1cccc(OCc2ccccc2)c1)c1ccc(Br)o1,-19.2,–
COc1ccc(NC(C)=O)cc1NC(=O)CN1CCN(c2ccc(F)cc2)CC1,0,–
COc1ccc(C)cc1S(=O)(=O)NC1CCCCC1,0.661,–
Cc1cc(C(=O)CSc2nc(N)cc(=O)[nH]2)c(C)n1-c1cccc(F)c1,–,3.66 µM (active)
O=C(Nc1nc(-c2ccc3c(c2)OCO3)cs1)c1ccncc1,–,2.59 µM (active)
Cc1cc(OCCCC(=O)Nc2cc(S(=O)(=O)N3CCOCC3)ccc2N2CCOCC2)ccc1Cl,–,13 µM (active)
COc1ccc(S(=O)(=O)N2CCC(C(=O)N3CCc4ccccc4C3)CC2)cc1OC,–,13 µM (active)
CCOC(=O)c1cc2cc(C)ccc2[nH]1,0.803,–
COc1ccc(NC(=O)N(C)C[C@@H]2OCc3cn(nn3)CCCC(=O)N([C@H](C)CO)C[C@H]2C)c(OC)c1,-1.34,–

Compound,"activity change, negative = cytotoxicity [%]",Potency
Cc1ccc(C(=O)Nc2ccc(C(=O)O)cc2)cc1S(=O)(=O)Nc1ccccc1,1.49,–
Cc1cc(C)cc(NS(=O)(=O)c2ccc(F)cc2)c1,1.11,–
COc1ccc(N2C(=O)C(CC(=O)Nc3ccc(F)cc3)N(CCc3cccs3)C2=O)cc1 (centres undefined),–,18.4 µM (active)
Cc1nc2ccccc2nc1CC(O)(c1ccccc1)c1ccccc1,-13.9,–
CC1CCN(c2nc3ccc(C(=O)N4CCN(c5ccccc5)CC4)cc3s2)CC1,0.418,–
Oc1c(Br)cccc1/C=N/Nc1c(F)c(F)c(F)c(F)c1F,–,25.9 µM (active)
C/C(COc1ccccc1)=N\NC(=O)c1nnn(-c2nonc2N)c1-c1ccc(C)cc1,17.6,–
COCCN(CCOC)S(=O)(=O)c1ccc(C(=O)Nc2nc3c(s2)CCc2ccccc2-3)cc1,–,8.2 µM (active)
COc1ccc(OC)c(NC(=O)C2(C)CCN2C(=O)Cc2ccccc2)c1 (centres undefined),2.49,–
Cc1ccc(-c2noc(CSc3nnc(-c4ccncc4)n3-c3ccc(F)cc3)n2)cc1,–,8.2 µM (active)
O=C(Nc1cccc(Cl)c1)c1csnn1,12,–
COc1ccc(N(Cc2ccccc2)S(=O)(=O)c2cccc(C(=O)O)c2)cc1,-6.55,–
CC/C(C)=N/Nc1nc2sc3c(c2c(=O)[nH]1)CC(C)(C)OC3,0,–
CCc1nnc(NC(=O)c2ccco2)s1,27.7,–
CCOc1ccc(NC(=O)C(CC(C)C)N2Cc3ccccc3C2=O)cc1 (centres undefined),-6.07,–
COC(=O)c1c(NC(=O)CN2C(=O)NC(CCc3ccccc3)C2=O)sc2c1CCCCC2 (centres undefined),0.551,–
Cc1c(CN2CCC(CO)(CCOc3ccccc3)CC2)[nH]c2ccc(Cl)cc12,–,5.8 µM (active)
COc1ccc(-n2c(SCC(N)=O)nc3c(oc4ccccc43)c2=O)cc1,0,–
O=C(CCNC(=O)c1ccccc1)Nc1nc2ccccc2s1,-7.25,–
COC(=O)[C@]12CCCCC=C1N(Cc1ccccc1)C(=O)[C@H](CC(=O)NCc1ccc(C)o1)C2,-6.44,–
COc1ccc(CN(C(=O)c2cccs2)c2nccs2)cc1OC,-25.9,–
COc1ccc2c(c1)CCc1c(C(=O)Nc3c(C)n(C)n(-c4ccccc4)c3=O)noc1-2,–,18.4 µM (active)
O=S(=O)(c1cccs1)N1CCc2ccccc2C1,-1.64,–
CC(Sc1oc(-c2ccco2)nc1S(=O)(=O)c1ccc(Br)cc1)c1ccccc1 (centres undefined),-2.48,–
CCc1noc(C)c1C(=O)OCC(=O)c1ccc(NC(=O)CC(C)C)cc1,-24.6,–
CCC(C(=O)Nc1cc(OC)ccc1OC)n1c(=O)c(C(F)(F)F)nc2ccccc21 (centres undefined),-3.27,–

Compound,"activity change, negative = cytotoxicity [%]",Potency
COc1ccc(C(=O)Nc2ccc(N3CCC(C)CC3)cc2)cc1Br,7.59,–
O=C(CCNC(=O)c1ccccc1Cl)NCc1ccco1,17.2,–
N#Cc1cccc(Nc2c3c(nc4ccccc24)CCCC3)c1,0,–
Nc1cc(C(=O)N2CCN(c3ccccc3Cl)CC2)ccc1N1CC2CC(C1)c1cccc(=O)n1C2 (centres undefined),-1.97,–
CCCN(CC(=O)Nc1ccccc1OC)C(=O)CCC(=O)c1ccc(F)cc1,–,10.3 µM (active)
Cc1cc(=O)oc2cc(OCC(=O)Nc3nnc(C4CC4)s3)ccc12,10.4,–
COc1ccc(-c2cc3c(c4c2ccn4C)C2CCC3C2)cn1 (centres undefined),-1.27,–
CCOC(=O)C1CCCN(S(=O)(=O)c2cc(-c3cc(C)no3)ccc2OC)C1 (centres undefined),4.24,–
O=C(Cc1ccc([N+](=O)[O-])cc1)Nc1ccc(C(=O)N2CCOCC2)cc1,-16.5,–
COCCCNCCOCCOc1ccc(Cl)cc1Br,-3.06,–
COc1ccc(F)cc1S(=O)(=O)NCC(c1ccc2c(c1)OCO2)N1CCN(C)CC1 (centres undefined),8.77,–
COC(C(=O)Nc1ccc(S(=O)(=O)Nc2ccc(C)c(C)c2)cc1)c1ccccc1 (centres undefined),–,20.6 µM (active)
Cc1cccc(C(=O)C(O)(c2ccccc2)C2CCCCC2=O)c1 (centres undefined),-1.77,–
Cc1cc(C(=O)OCC(=O)NCc2ccco2)c(C)n1-c1ccccc1,–,2.59 µM (active)
COC(=O)c1ccc(NCc2cc(O)ccc2O)cc1,2.93,–
COc1cc(NC(=O)C2CC(c3ccccc3O)=NO2)c(OC)cc1Cl (centres undefined),0.517,–
CCC(C)NC(=O)c1ccccc1NC(=O)c1ccccc1N(C)S(C)(=O)=O (centres undefined),0,–
CC(C)c1ccc(NC(=O)CN(C)S(=O)(=O)c2ccc3c(c2)c(=O)n(C)c(=O)n3C)cc1,-2.65,–
COc1cccc(NC(=O)C2CCN(c3cc(C)nc4c(-c5ccc(Cl)cc5)c(C)nn34)CC2)c1,-8.13,–
CCOc1ccc(Br)cc1S(=O)(=O)Nc1cccc(S(=O)(=O)N(CC)CC)c1,-5.63,–
Oc1ccc(Br)cc1C1C=C(c2ccc3c(c2)OCO3)NC(c2ccc(Cl)cc2)N1 (centres undefined),11.4,–
O[C@@H]1C[C@H](c2ccccc2)N(Cc2cccs2)C[C@H]1n1cc(C2CC2)nn1,18.2,–
O=C(NCCc1ccccc1)c1ccc2c(c1)N(Cc1ccccc1)CCS2,-0.57,–
CC1CC(=O)Nc2ccccc2N1S(=O)(=O)c1cccs1 (centres undefined),-8.08,–
O=C(OCc1cc2ccccc2[nH]c1=O)c1cccnc1,-6.92,–
COc1cc(NC(=O)Cn2nc(-c3ccc(C)c(C)c3)ccc2=O)cc(OC)c1,8.58,–

Compound,"activity change, negative = cytotoxicity [%]",Potency
CCOC(=O)c1cccc(NC(=O)CCc2c(C)nc3ncnn3c2C)c1,-2.85,–
CCOc1ccc(N(CC)S(=O)(=O)N2CCCC(C(=O)Nc3ccc(C(C)=O)cc3)C2)cc1 (centres undefined),-22.2,–
O=C(c1ccc2c(c1)N(Cc1ccccc1F)C(=O)c1ccccc1S2(=O)=O)N1CCOCC1,-15.2,–
OC[C@@H]1CN(Cc2cccs2)C[C@H](n2cnc3c(Nc4ccccc4)ncnc32)O1,-0.405,–
O=C(COC(=O)c1cccc(Cl)c1Cl)NC1CCCCCC1,12.9,–
COC(=O)[C@@]1(Cc2ccc(OC)cc2)[C@H]2c3cc(C(=O)N4CCCC4)n(Cc4ccc(OC(F)(F)F)cc4)c3C[C@H]2CN1C(=O)c1ccccc1,–,20.6 µM (active)
O=C(CN1CCN(c2ccccn2)CC1)N1CCc2ccccc21,19.5,–
CCCNC(=O)C1(C)CCN(Cc2ccc(Cl)c(Cl)c2)C1 (centres undefined),0,–
N#CCCN(C(=S)Nc1ccc(Cl)c(Cl)c1)C1CCCCC1,-15,–
CCN1CCN(C(=O)c2ccc(CN(c3ccc(C)c(C)c3)S(C)(=O)=O)cc2)CC1,-5.68,–
O=S(=O)(ON(c1ccccc1)S(=O)(=O)c1ccccc1)c1ccccc1,–,23.1 µM (active)
Cc1cc(Nc2ccc(Br)cc2)nc2ccccc12,0,–
CC(C)Oc1ccc(CCc2nnc(SCC(=O)O)n2-c2ccccc2)cc1,13.3,–
O=C(Nc1ccc(OCCO)cc1)c1csc([C@H]2C[C@H](O)[C@@H](CO)O2)n1,4.16,–
Cc1nnc(NC(=O)Nc2ccc(Cl)c(Cl)c2)s1,–,18.4 µM (active)
COc1ccc(N2C(=O)CS(=O)(=O)C23C(=O)N(Cc2ccc(C)cc2)c2ccccc23)cc1Cl (centres undefined),3.01,–
COC(=O)c1c(NC(=O)C2CC(C)=C(C)CC2C(=O)O)sc2c1CCCCC2 (centres undefined),7,–
Cc1ccc(F)cc1NC(=O)CCSc1nc(-c2ccco2)cc(C(F)(F)F)n1,-19.2,–
CCNC(=O)c1cc2c(c(-c3cccc(-c4cncnc4)c3)n1)[C@H](CCO)N(C(C)=O)C2,-5.46,–
COc1ccc(S(=O)(=O)N2CCN(C(=S)NCC3CCCO3)CC2)cc1OC (centres undefined),-5.5,–
CCCCn1c(CNC(=O)C23CC4CC(CC(C4)C2)C3)nnc1SCC(=O)Nc1ccc(C)cc1,-26.2,–
COC(=O)c1cnn(-c2ccc(C(=O)Nc3ccc(OC(F)(F)F)cc3)cc2)c1N,1.13,–
CCC(CC)C(=O)N1CCc2cc(OC)c(OC)cc2C1COc1ccc(F)cc1 (centres undefined),-17,–
COc1ccc(CCNC(=O)/C(C#N)=C2\N=C(NC(=O)c3cccs3)c3ccccc32)cc1,–,10.3 µM (active)
CC1=NN(C(=O)c2ccc(Br)cc2)C(O)(c2ccccc2)C1 (centres undefined),9.29,–
Cc1ccc(C(C)C)cc1OCC(=O)Nc1ccccc1N1CCCC1,-18.6,–
